This note sets out measurements from PubChem BioAssay (NCI).

Compounds without any hit were thinned out: in the full panel of roughly 83,000, 20% have a hit.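 The endpoint reported here, percent growth, reads 100 for growth as untreated, 0 for no net growth and -100 for all cells dead.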 Unmarked numbers belong to inactive results. Activity calls are given as the source filed them. How the source made its calls: active means growth percent below 10; inactive means the rest.

The assay deals with HL-60(TB) leukemia. Kind of assay: NCI-60 one-dose screen, 48 h (100 = growth as untreated, 0 = no growth, -100 = all killed). To be noted: 10 µM unless noted.
Take `N=C(N)c1ccc(-c2ccc(-c3cccs3)o2)cc1`: the growth is -28.5% (active).
For `CCOc1ccc(Nc2ccnc3cc(Cl)ccc23)cc1`, the growth was -25.6% (active).
The value for `Clc1ccc(-c2cc(-c3ccccc3)nc(NCCNc3ccnc4cc(Cl)ccc34)n2)cc1` was -31.9% (active); that for `COc1ccc(C2CC(c3ccc(Nc4nc(Nc5ccc(F)cc5)nc(Nc5ccc(Cl)cc5)n4)cc3)=NN2C(C)=O)cc1` (stereo not given) was 206%; that for `CC(O)Cc1c[nH]c(=O)[nH]c1=O` (stereo not given) was 103%.
The value for `O=C(CN1C=NC2C(N3CCOCC3)=NC=NC21)c1cccc2ccccc12` (stereo not given) was 103%; that for `OCC1OC(n2ccc3c2ncn2ncnc32)C(O)C1O` (stereo not given) was -14.4% (active); that for `CCOC(=O)c1cc(Cl)c(O)c(Cl)c1` was 64.9%.
The value for `NNC(=O)C1CC2c3ccccc3C1c1ccccc12` (stereo not given) was 113%; that for `O=C1C(=O)c2c(nc3ccc(Cl)cn23)-c2ccccc21` was -79.7% (active).
In the case of `N#Cc1ncc(-c2cc(F)ccc2F)c(NC2CCCCCC2)n1`, the growth is 86.9%.
The value for `COc1ccc2c(c1)C(=O)/C(=C/c1ccc(OCC(=O)c3ccc(Cl)cc3)cc1)O2` was 70.2%.
The value for `O=C(NCCNc1nccc(-c2c(-c3cccc(F)c3)nc3sccn23)n1)c1ccc(Cl)cc1` was 99.1%; that for `CS(=O)(=O)N(c1cc(-c2ccc3ncnc(Nc4ccc(F)c(Cl)c4)c3c2)cnc1Cl)S(C)(=O)=O` was 20.4%; that for `CC/C(=C(/c1ccc(OCCN(C)C)cc1)c1ccc(OC(=O)CCCCC(=O)c2c(C)[nH]c(/C=C3\N=C(c4ccc[nH]4)C=C3OC)c2C)cc1)c1ccccc1` was 82.2%.
For `CN=C(N)N/N=C(\C)c1ccc2c(c1)Cc1cc(/C(C)=N/NC(N)=NC)ccc1-2`, the growth is -23.2% (active).
As for `CN1CCN(Cc2ccc(NC(=O)c3[nH]ncc3Nc3ccnc4ccsc34)cc2)CC1`, the growth was -17.8% (active).
For the compound `COC(=O)c1oc2c(C(=O)/C=C/c3ccc(OC)cc3)c(OCCN3CCOCC3)ccc2c1C`, the growth is -24.1% (active).
The value for `Cc1ccc(C(=O)Nc2ccc(CN3CCN(C)CC3)c(C(F)(F)F)c2)cc1C#Cc1cnc(N)c2ccccc12` was -37.9% (active); that for `O=C(/C=C/c1cc2ccccc2[nH]c1=O)c1ccc(Cl)cc1` was 11.6%; that for `COc1cc(CNC(=O)CCCC/C=C/C(C)C)ccc1O` was 91.1%.
The value for `CCOC(=O)N1CCc2c(sc3c2C(=O)N[C@H](c2ccc(OC)cc2)N3)C1` was 99.8%; that for `COc1cc(NC(=O)SC2=NCCS2)cc(OC)c1` was 90.5%; that for `Nc1ccccc1C#Cc1ccccc1C#Cc1ccc(OCCCCCCOc2ccc(C#Cc3ccccc3C#Cc3ccccc3N)cc2)cc1` was 110%.
The value for `CC/C=C\C/C=C\C[C@H](O)C/C=C1/C(=O)C=C[C@H]1C/C=C\CCC(=O)OC` was 1.46% [8.25 µM] (active); that for `COc1cc(/C=C/C(=O)N2CCN(C(=O)/C=C/c3ccccc3)CC2)cc(OC)c1OC` was 101%; that for `Cc1cccc2c(=O)c3c(sc12)c(N1CCNCC1)nc1ccccc13` was 52.9%.
Take `CCCNNC(=O)c1ccc(CNC(=O)/C=C/c2ccccc2)cc1`: the growth is 33.4% [2.5 µM].
The value for `O=C1c2ccccc2C(=O)c2cc(Cn3cc[n+](Cc4ccc5ccccc5c4)c3)ccc21` was 43%; that for `O=C(COc1cccc(/C=C2/Oc3ccccc3C2=O)c1)Nc1nccs1` was -72.9% (active).
On to `CC1=CC(=O)C=CC1=Nc1ccc(N(C)C)cc1`, for which the growth is -1.75% (active).
The value for `CN1CCN(Cc2ccc(NC(=O)c3[nH]ncc3Nc3cc(OC4CCCC4)ncn3)cc2)CC1` was -12.7% (active); that for `NC(=O)c1ccc(N=C(N)N=C(N)N)cc1` was 98.7%.
On to `COc1cccc2c(N=NC(=O)c3ccc(S(N)(=O)=O)cc3)c(O)[nH]c12`, for which the growth is 98.4%.
The value for `COc1cc(C(=O)/C=C/c2cc(C(=O)c3cc(OC)c(OC)c(OC)c3)ccc2OC)ccc1N` was 3.92% (active).
For the compound `N#Cc1c(Nc2cccc(Cl)c2)sc(C(=O)c2cc3cc(Cl)ccc3o2)c1N`, the growth was 92.9%.
The value for `Cc1cccnc1NC(=S)Nc1ncccc1C` was 136%; that for `COc1ccc(/C=C/C(=O)Nc2ccc(-c3nc4ccc(F)cc4s3)cc2)cc1` was 91.4%.
The value for `CC1=NN(c2ccccc2)C(=O)C1C(=O)c1ccccc1` (stereo not given) was 68.5%; that for `Cn1c(=O)c2[nH]c(CC(=O)O)nc2n(C)c1=O` was 110%.
